Laboratory results from PubChem BioAssay.
Calls of active or inactive are those of the source. Unless noted, no rule for the calls is given here.

Key:
[1] = compounds binding Alexa647 anti-His antibody – biochemical, small-molecule microarray, 635 nm fluorescence, artefact control for SMM control protein annotation, primary screen (AID 1128); settings: higher = more signal;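 also: score merges feature fluorescence with signal-to-noise for each printed compound spot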
[2] = system: Human papillomavirus type 1a E7 protein (residues 1-88); test: HPV1a E7 small-molecule binders, primary screen, biochemical, small-molecule microarray, residues 1-88, 635 nm (AID 1129); settings: small-molecule microarray binding, fluorescence 635 nm; higher = more signal
[3] = molecular target: Focal adhesion kinase 1 (Homo sapiens) (UniProt Q05397); test: PTK2 protein binding on printed compound slides – biochemical, small-molecule microarray, 635/667 nm fluorescence, BSA, DTT, primary screen (AID 1130); settings: 635 nm fluorescence, higher = more signal;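 also: composite of spot emission at 667 nm and signal to noise over triplicate slides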
Sequence of Focal adhesion kinase 1 (Homo sapiens) (Q05397 whole entry, looked up): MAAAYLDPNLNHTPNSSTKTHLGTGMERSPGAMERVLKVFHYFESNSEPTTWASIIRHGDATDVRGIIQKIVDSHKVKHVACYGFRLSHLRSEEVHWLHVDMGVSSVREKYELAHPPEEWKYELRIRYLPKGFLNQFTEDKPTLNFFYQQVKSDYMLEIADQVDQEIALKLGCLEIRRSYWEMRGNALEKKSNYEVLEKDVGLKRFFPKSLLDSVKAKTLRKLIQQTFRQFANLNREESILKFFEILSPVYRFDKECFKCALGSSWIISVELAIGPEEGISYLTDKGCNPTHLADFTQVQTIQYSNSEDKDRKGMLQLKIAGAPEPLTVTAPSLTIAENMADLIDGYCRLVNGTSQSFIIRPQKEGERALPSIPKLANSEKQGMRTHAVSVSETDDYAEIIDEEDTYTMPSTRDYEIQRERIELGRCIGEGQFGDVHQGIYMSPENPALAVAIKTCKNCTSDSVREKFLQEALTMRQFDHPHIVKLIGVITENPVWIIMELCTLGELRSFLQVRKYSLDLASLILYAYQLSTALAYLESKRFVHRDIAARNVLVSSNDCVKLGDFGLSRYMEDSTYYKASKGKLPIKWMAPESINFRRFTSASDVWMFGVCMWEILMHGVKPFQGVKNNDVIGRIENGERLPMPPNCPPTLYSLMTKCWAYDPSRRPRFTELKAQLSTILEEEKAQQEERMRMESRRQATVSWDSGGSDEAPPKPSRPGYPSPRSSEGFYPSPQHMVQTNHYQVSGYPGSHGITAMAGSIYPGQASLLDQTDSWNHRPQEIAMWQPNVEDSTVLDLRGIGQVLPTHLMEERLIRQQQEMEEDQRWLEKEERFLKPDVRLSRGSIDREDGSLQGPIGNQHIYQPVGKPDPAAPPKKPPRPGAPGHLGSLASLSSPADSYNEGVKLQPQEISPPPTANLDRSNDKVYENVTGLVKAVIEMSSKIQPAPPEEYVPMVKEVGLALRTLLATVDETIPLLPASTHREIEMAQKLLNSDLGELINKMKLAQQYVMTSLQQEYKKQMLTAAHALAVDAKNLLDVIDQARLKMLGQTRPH

[4] = system: Fibrinogen (Alexa647-labelled); test: Alexa647-fibrinogen binding to printed small molecules – biochemical, small-molecule microarray, 635/667 nm fluorescence, artefact control for SMM control-protein annotation, profiling panel (AID 1131); settings: fibrinogen-A647 binding fluorescence, higher = more signal;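 also: z-score merges 667 nm fluorescence with per-spot signal-to-noise over triplicate slides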
[5] = molecular target: Follistatin (Homo sapiens) (UniProt P19883); test: FST protein binding to printed compounds – biochemical, small-molecule microarray, 635/667 nm fluorescence, primary screen (AID 1132); settings: 635 nm fluorescence, higher = more signal
Sequence of Follistatin (Homo sapiens) (P19883 whole entry, looked up): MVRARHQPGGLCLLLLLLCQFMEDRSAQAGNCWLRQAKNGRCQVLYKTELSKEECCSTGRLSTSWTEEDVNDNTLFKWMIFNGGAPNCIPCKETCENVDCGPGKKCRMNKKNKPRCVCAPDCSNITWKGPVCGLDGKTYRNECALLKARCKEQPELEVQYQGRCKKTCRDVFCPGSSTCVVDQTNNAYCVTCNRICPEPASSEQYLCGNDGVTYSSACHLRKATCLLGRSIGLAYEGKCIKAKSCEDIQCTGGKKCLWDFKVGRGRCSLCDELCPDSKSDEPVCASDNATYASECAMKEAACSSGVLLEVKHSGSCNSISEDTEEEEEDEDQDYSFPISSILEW

[6] = molecular target: Fibroblast growth factor 2 (Homo sapiens) (UniProt P09038); test: basic fibroblast growth factor binding to printed compounds – biochemical, small-molecule microarray, 635/667 nm fluorescence, primary screen (AID 1133); settings: FGF2, fluorescence 635/667, higher = more signal
Sequence of Fibroblast growth factor 2 (Homo sapiens) (P09038 whole entry, looked up): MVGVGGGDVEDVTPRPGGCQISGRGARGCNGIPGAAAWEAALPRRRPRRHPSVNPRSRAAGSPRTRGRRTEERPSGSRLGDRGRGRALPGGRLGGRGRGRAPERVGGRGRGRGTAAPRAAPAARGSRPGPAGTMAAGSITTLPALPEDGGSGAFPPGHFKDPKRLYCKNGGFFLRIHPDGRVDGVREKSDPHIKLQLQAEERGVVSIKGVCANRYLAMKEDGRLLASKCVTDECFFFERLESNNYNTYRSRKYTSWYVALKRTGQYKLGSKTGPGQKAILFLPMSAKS

[7] = JC-1 mitochondrial potential readout, lung cancer cells – cell-based, A549, JC-1 fluorescence, basal, 24 h, 100 nL, profiling panel (AID 1138); settings: higher = more signal;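 also: A549 lung adenocarcinoma cells under basal conditions with no added stimulus; test concentration not given here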
[8] = system: Lefty1; test: Lefty1 protein binding to printed compounds – biochemical, small-molecule microarray, 635/667 nm fluorescence, primary screen (AID 1139); settings: fluorescence 635/667, higher = more signal
[9] = system: wheat germ agglutinin (Triticum aestivum), Alexa647-labelled; test: Alexa647-WGA lectin binding to printed small molecules – biochemical, small-molecule microarray, 635/667 nm fluorescence, artefact control for SMM control-protein annotation, profiling panel (AID 1140); settings: WGA-A647 binding, 635 nm fluorescence, higher = more signal;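 also: score merges 667 nm feature emission with signal to noise over triplicate slides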
[10] = molecular target: Luciferin 4-monooxygenase (Photinus pyralis) (UniProt P08659); test: inhibition of purified Photinus pyralis luciferase – biochemical, luminescence, purified enzyme, 2006 set, primary screen (AID 1141); settings: purified firefly luciferase, SteadyGlo luminescence, 30 min; higher = more signal, called active from +8 up or from −8 down;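 also: cell-free assay with purified firefly luciferase at 100 ng per well in PBS; test concentration not given here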
Sequence of Luciferin 4-monooxygenase (Photinus pyralis) (P08659 whole entry, looked up): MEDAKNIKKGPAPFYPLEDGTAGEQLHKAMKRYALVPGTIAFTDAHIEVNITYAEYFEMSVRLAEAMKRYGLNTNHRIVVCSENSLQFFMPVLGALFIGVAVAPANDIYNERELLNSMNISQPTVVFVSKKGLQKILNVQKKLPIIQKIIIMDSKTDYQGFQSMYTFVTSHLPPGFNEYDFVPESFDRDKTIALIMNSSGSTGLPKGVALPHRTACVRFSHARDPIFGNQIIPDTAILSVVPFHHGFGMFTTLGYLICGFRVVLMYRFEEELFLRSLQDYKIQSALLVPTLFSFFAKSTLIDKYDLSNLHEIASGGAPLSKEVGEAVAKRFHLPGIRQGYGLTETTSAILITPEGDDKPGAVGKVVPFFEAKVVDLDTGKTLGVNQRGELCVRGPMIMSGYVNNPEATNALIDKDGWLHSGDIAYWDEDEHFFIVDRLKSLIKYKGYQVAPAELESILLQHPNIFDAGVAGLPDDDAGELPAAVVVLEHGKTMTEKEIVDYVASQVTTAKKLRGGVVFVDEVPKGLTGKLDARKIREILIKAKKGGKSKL

[11] = system: Wnt5a (protein binding on small-molecule microarray); test: small molecules binding Wnt5a protein – biophysical, small-molecule microarray, 635/667 nm fluorescence, primary screen (AID 1142); settings: 635 nm fluorescence, higher = more signal;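 also: fluorescence read at 667 nm with signal to noise per printed feature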
[12] = ATP-based viability of Huh7 replicon cells – cell-based, CellTiter-Glo luminescence, basal, 48 h, cytotoxicity control for HCV replication inhibitor project, primary screen (AID 1143); settings: higher = more signal, called active from +8 up or from −8 down;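 also: Huh7 hepatoma cells carrying a hepatitis C replication reporter with no stimulus; test concentration not given here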
[13] = Pseudomonas biofilm growth suppression – PAO1 strain, BacTiter-Glo luminescence, LB-PBS, primary screen (AID 1144); settings: P. aeruginosa PAO1 biofilm, 12 h, higher = more signal
[14] = basal CRE-LacZ reporter activity in PC12 – cell-based, unstimulated, primary screen (AID 1145); settings: no forskolin, luminescence, 4.5 h, higher = more signal, called active from +8 up or from −8 down
[15] = forskolin-driven CRE-LacZ activity in PC12 – cell-based, CRE-LacZ reporter, forskolin-stimulated, primary screen (AID 1146); settings: luminescence, 4.5 h, higher = more signal, called active from +8 up or from −8 down;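 also: PC12 cells with 6xCRE LacZ reporter stimulated by forskolin 10 µM; beta-galactosidase reporter signal reflecting CREB driven transcription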
[16] = molecular target: Streptavidin (Streptomyces avidinii) (UniProt P22629); test: compounds binding control protein streptavidin – biophysical, small-molecule microarray, 635/667 nm fluorescence, artefact control for SMM compound annotation, primary screen (AID 1147); settings: higher = more signal;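 also: signal reflects streptavidin binding to arrayed compounds as a control protein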
Sequence of Streptavidin (Streptomyces avidinii) (P22629 whole entry, looked up): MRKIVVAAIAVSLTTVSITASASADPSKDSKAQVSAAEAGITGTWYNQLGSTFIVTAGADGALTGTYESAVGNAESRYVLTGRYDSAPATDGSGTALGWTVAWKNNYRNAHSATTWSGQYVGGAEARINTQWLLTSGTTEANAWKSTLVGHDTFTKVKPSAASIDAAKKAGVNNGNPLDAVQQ

[17] = probe aInhba binding on compound microarray – biochemical, small-molecule microarray, 635/667 nm fluorescence, primary screen (AID 1148); settings: higher = more signal;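 also: score merges 667nm spot fluorescence with signal-to-noise for antibody binding to printed compounds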
[18] = molecular target: Torsin-1A (Homo sapiens) (UniProt O14656); test: TOR1A wild-type binding on microarray – cell lysate, small-molecule microarray, lysate, 635/667 nm, primary screen (AID 1149); settings: COS7 hTOR1A-WT lysate, 635 nm fluorescence, higher = more signal
Sequence of Torsin-1A (Homo sapiens) (O14656 whole entry, looked up): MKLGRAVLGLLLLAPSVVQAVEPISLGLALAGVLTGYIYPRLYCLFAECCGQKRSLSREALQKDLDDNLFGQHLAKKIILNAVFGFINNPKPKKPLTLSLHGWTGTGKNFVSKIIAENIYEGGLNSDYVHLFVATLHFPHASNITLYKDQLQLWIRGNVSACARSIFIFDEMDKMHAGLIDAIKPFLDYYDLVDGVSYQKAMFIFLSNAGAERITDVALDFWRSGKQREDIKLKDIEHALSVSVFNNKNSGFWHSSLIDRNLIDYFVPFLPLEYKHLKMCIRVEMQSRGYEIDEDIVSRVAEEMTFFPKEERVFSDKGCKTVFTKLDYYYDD

[19] = molecular target: Torsin-1A (Homo sapiens) (UniProt O14656); test: torsin A mutant lysate binding on microarrays – cell lysate, small-molecule microarray, COS7 lysate, 635/667 nm fluorescence, primary screen (AID 1150); settings: COS7 hTOR1A mutant lysate, 635 nm fluorescence, higher = more signal;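 also: score pools 667 nm emission and signal to noise measuring lysate protein binding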
[20] = system: Sonic hedgehog protein (Shh); test: Sonic hedgehog microarray binding compounds – biochemical, small-molecule microarray, 635/667 nm fluorescence, primary screen (AID 1151); settings: 635 nm fluorescence, higher = more signal;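 also: Shh protein binding to compounds spotted on small-molecule microarray slides; score combines spot fluorescence intensity with signal-to-noise across triplicate slides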

| SMILES | composite z-score [1] | composite z-score [2] | composite z-score [3] | composite z-score [4] | composite z-score [5] | composite z-score [6] | z-score [7] | composite z-score [8] | composite z-score [9] | z-score [10] | composite z-score [11] | z-score [12] | z-score [13] | z-score [14] | z-score [15] | composite z-score [16] | composite z-score [17] | composite z-score [18] | composite z-score [19] | composite z-score [20] |
| --- | --- | --- | --- | --- | --- | --- | --- | --- | --- | --- | --- | --- | --- | --- | --- | --- | --- | --- | --- | --- |
| CCCCCCc1nc(C2CC2)cc2c1[Si](C(C)C)(C(C)C)O[C@H]2c1ccccc1 | -0.523 | -0.873 | 0.0181 | -0.675 | 0.0915 | 0.248 | -0.911 | 1.05 | -0.127 | 0.747 (inactive) | -0.0368 | 0.086 (inactive) | -0.0699 (inactive) | 0.134 (inactive) | 0.128 (inactive) | 0.147 | 0.0319 | 0.338 | 0.378 | 1.59 |
| COc1ccc(CCN2C(=O)[C@@]3(Cc4ccccc42)c2ccccc2C(=O)N(Cc2ccccc2OC)[C@H]3c2ccc(CO)cc2)cc1 | -0.983 | -1.04 | -0.149 | -1.45 | -1.19 | -0.832 | 0.132 | -1.55 | -0.176 | -0.377 (inactive) | -0.166 | -4.54 (inactive) | 0.0431 (inactive) | 0.649 (inactive) | -0.341 (inactive) | -0.491 | -0.126 | -0.194 | -0.933 | -0.384 |
| O=C1OCC=C[C@H]2OC34C=CCN(Cn5nnc6ccccc65)C(=O)[C@H]3N(CCCO)C(=O)[C@@H]4[C@@H]12 (stereo not given in full) | 0.21 | -0.603 | -0.506 | -1.3 | -0.537 | -0.241 | -0.842 | -0.618 | -0.43 | 0.314 (inactive) | -0.439 | -2.27 (inactive) | -1.17 (inactive) | -0.887 (inactive) | -0.247 (inactive) | -0.266 | -0.224 | 0.183 | -1.85 | 0.182 |
| CN1C(=O)C2C=CC(C(O)c3cccc4ccccc34)N(N3CCCCC3)C2C1=O (stereo not given) | 2.11 | 1.15 | 0.127 | 0.853 | 1.23 | 0.225 | -0.0645 | 0.789 | 1.3 | -0.848 (inactive) | 0.156 | 0.64 (inactive) | 0.32 (inactive) | -0.136 (inactive) | 0.0556 (inactive) | 1.85 | 0.0582 | 0.613 | 0.781 | 0.169 |
| C=CCNC(=O)[C@H]1[C@@H]2C(=O)O[C@@H](c3ccccc3)[C@@H](c3ccccc3)N2[C@@H](c2ccc(O)cc2)[C@]12C(=O)N(C(=O)OCCOC)c1ccccc12 | 3.08 | 1.24 | 0.484 | 0.886 | 0.852 | 0.198 | -0.8 | 0.31 | 0.708 | -0.109 (inactive) | 0.381 | -2.03 (inactive) | 0.309 (inactive) | 0.128 (inactive) | 5.62 (inactive) | -0.0654 | 0.122 | 0.265 | 1.02 | 1.11 |
| COCCOC(=O)N1C(=O)[C@@]2(c3cc(C#CC4(O)CCCCCC4)ccc31)[C@H](c1ccc(O)cc1)N1[C@H](c3ccccc3)[C@H](c3ccccc3)OC(=O)[C@H]1[C@@H]2C(=O)NC[C@H](O)c1ccccc1 | 0.496 | 1.16 | 0.987 | 0.87 | 1.26 | 1.64 | -0.939 | 1.28 | 0.733 | -0.001 (inactive) | 0.677 | -1.48 (inactive) | -0.277 (inactive) | 0.712 (inactive) | -0.61 (inactive) | 0.383 | -0.125 | 0.116 | 1.09 | 1.21 |
| COc1ccc(NC(=O)O[C@H]2[C@H](OC(=O)Nc3ccccc3)[C@H](OC(=O)Nc3ccccc3)[C@@H](OC)O[C@@H]2CO)cc1 | 1.65 | 1.19 | 0.709 | 0.284 | 1.35 | 1.45 | 0.732 | 0.735 | 0.98 | -0.128 (inactive) | 1.14 | -4.38 (inactive) | 0.643 (inactive) | 0.204 (inactive) | -1.05 (inactive) | 0.0994 | 0.398 | 0.97 | 1.1 | 1.44 |
| COc1cc(OC)c(C(O)C2C=CC3C(=O)N(c4ccccc4)C(=O)C3N2Nc2ccccc2)cc1Br (stereo not given) | 1.95 | 1.18 | 0.531 | 0.454 | 0.461 | -0.179 | -0.267 | 0.387 | 0.126 | -0.229 (inactive) | -0.0276 | -1.12 (inactive) | -0.415 (inactive) | 0.0501 (inactive) | -0.434 (inactive) | 1.24 | 0.0155 | -0.162 | 0.282 | -0.381 |
| COC1OC[C@]2(C)[C@H]3C4=C(CN2C(=O)OC(C)(C)C)[C@H](C)C(CO)C(CO)C4CC[C@@H]13 (stereo not given in full) | 2.1 | 1.24 | 1.14 | 0.998 | 1.05 | -0.636 | 2.03 | -0.664 | 1.41 | 0.0207 (inactive) | 0.987 | -0.14 (inactive) | 0.326 (inactive) | 0.197 (inactive) | 0.212 (inactive) | 2.17 | 0.109 | 0.288 | 0.86 | -0.0425 |
| NC(=O)NCC#Cc1ccc2c(c1)[C@]1(C(=O)N2)[C@H](C(=O)NC[C@H](O)c2ccccc2)[C@H]2C(=O)O[C@H](c3ccccc3)[C@H](c3ccccc3)N2[C@@H]1c1ccc(OCCO)cc1 | -0.0888 | 1.05 | -0.0193 | 0.829 | 1.29 | 0.177 | -0.303 | -0.0126 | 0.915 | -1.9 (inactive) | 0.496 | 0.546 (inactive) | -0.223 (inactive) | -0.698 (inactive) | -0.535 (inactive) | 0.661 | 0.185 | -0.0075 | -0.002 | 0.728 |
